Assay outcomes: PubChem BioAssay, National Center for Advancing Translational Sciences (NCATS)
ELG1 genotox: inducers of genotoxicity in HEK293T ELG1-luciferase cells | 330,000 tested, 1.3% active | HEK293T ELG1-luciferase reporter, luminescence, 16 h | Potency, µM (series often up to 46 µM), usual class: activators; note: nearly all actives have a fitted effect of over 60% in size
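ELG1-luciferase HEK293T cells, 2,000/well; compound pinned in; 16 hr, 37 °C, 5% CO2; ONE-Glo, 30 min RT; luminescence on CCD imager.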
SMN2 splice up: increases expression of the SMN2 splice variant; HEK293 SMN2-luciferase splicing reporter, luminescence, 30-36 h; Potency, µM (series often up to 46.1 µM), actives largely listed as activators; 210,000 tested, 2.8% active; note: nearly all actives have a fitted effect of over 55% in size
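qHTS luciferase splicing reporter: luminescence rises when SMN2 exon 7 is included in transfected HEK293 cells. Compound exposure lasted 30-36 h at 37C, with 4.5 mM final sodium butyrate as control, followed by a ONE-Glo read.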
Rab9 promoter act: activates the Rab9 promoter; Huh7 Rab9 promoter-luciferase reporter, luminescence, 24 h; Potency, µM (doses to about 9.22 µM), hits mostly activators; 320,000 tested, 2.8% active; note: nearly all actives have a fitted effect of over 60% in size
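Cells were plated at 1500 per well in reduced-serum medium with 10% FBS and left 2 h. Compound in DMSO was then added for 24 h at 37 °C. Reporter signal was read by luminescence after 10 min with luciferase detection reagent.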
NPC1 promoter act: NPC1 promoter activation; Huh7 NPC1 promoter luciferase reporter, 24 h; Potency, µM (highest dose often 9.22 µM), hits mostly activators; AID 485313; 320,000 tested, 2.4% active; note: nearly all actives have a fitted effect of over 60% in size
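Stable NPC1-promoter luciferase Huh7 line; cpd (DMSO) 24 h, 37 °C, 5% CO2; Amplite luciferase reagent 10 min RT; luminescence readout. qHTS format.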
FLuc counter: counter-screen for miR-21 project: firefly luciferase inhibitors or activators. AID 588342. purified FLuc, Km substrates, luminescence inhibition. P08659. 360,000 tested, 6.9% active. Potency, µM (series often up to 57.5 µM), usual class: inhibitors; note: nearly all actives have a fitted effect of over 55% in size
Target sequence (P08659 whole entry, looked up): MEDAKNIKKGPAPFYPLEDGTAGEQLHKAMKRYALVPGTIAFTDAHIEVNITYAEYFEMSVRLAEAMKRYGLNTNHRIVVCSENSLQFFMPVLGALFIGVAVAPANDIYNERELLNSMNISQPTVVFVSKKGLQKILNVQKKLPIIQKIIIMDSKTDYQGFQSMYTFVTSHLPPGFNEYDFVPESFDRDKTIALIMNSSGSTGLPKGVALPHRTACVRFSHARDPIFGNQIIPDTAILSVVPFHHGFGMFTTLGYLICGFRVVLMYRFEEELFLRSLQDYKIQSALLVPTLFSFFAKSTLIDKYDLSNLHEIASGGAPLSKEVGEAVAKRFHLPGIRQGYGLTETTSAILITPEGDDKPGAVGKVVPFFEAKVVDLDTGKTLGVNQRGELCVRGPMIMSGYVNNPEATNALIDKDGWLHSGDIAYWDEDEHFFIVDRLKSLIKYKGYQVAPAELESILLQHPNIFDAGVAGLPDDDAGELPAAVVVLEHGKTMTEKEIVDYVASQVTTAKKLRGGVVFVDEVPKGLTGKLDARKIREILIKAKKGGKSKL
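Purified P. pyralis luciferase, 10 nM final, with Km-level 10 uM D-luciferin and 10 uM ATP in 50 mM Tris acetate pH 7.5, 10 mM Mg acetate, 0.01% Tween-20, 0.05% BSA; 6-point qHTS titration about 60 µM downward; luminescence read.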
Of the large screens only hits and unclear results are named; the others gave an inactive call. Sampled rows, rich in hits. Any-hit rate of the full collection: about 7.5%. Calls come from the whole dose curve; as a rule, active = well fitted curve in the direction sought with a large enough effect; inconclusive = small, poorly fitted or top-dose-only effect, or another doubt; inactive = no such curve, though single readings can be large; an effect the other way counts as inactive or inconclusive.

CCOC(=O)c1cc(C(=O)Nc2ccc(C)c(F)c2)nn1C	ELG1 genotox inconclusive, Rab9 promoter act 2.8µM, NPC1 promoter act 4µM, FLuc counter 7.6µM
CC(=O)Nc1ccc(-c2csc(N/N=C(/C)c3ccccc3)n2)cc1	FLuc counter 21µM (no result: SMN2 splice up)
c1ccc2sc(Sc3ncnc4sccc34)nc2c1	SMN2 splice up inconclusive, FLuc counter 0.95µM
O=c1c2c3c(sc2nc2n1N=C(c1cccs1)CS2)CCCC3	ELG1 genotox inconclusive, Rab9 promoter act 0.631µM, NPC1 promoter act 0.631µM, FLuc counter 0.19µM
CN(C)S(=O)(=O)c1cccc(NC(=O)COC(=O)c2cc(=O)c3ccccc3o2)c1	none (no result: SMN2 splice up)
O=C(Nc1ccccc1O)c1ccc(NC(=O)C2CC2)cc1	ELG1 genotox 21µM, Rab9 promoter act 2.8µM, NPC1 promoter act 3.5µM, FLuc counter 12µM (no result: SMN2 splice up)
CC1(C(=O)O)NCCc2cc(O)c(O)cc21 (centres undefined)	none (no result: ELG1 genotox, Rab9 promoter act, NPC1 promoter act, FLuc counter)
COc1ccc(N2CCN(C(=O)c3ccc4nc(N5CCCCC5)sc4c3)CC2)cc1	ELG1 genotox 23µM, FLuc counter inconclusive
COc1ccccc1C(=O)NCC(=O)NC(C)CCc1ccccc1 (centres undefined)	FLuc counter 3.01µM (no result: SMN2 splice up)
Cc1cc(OCCCSc2nc(-c3ccc(C(C)(C)C)cc3)nc3cc(=O)[nH]n23)ccc1Cl	none (no result: ELG1 genotox, SMN2 splice up, Rab9 promoter act, NPC1 promoter act)
CCc1ccc(/C=N/NC(=O)Cc2ccc(OC)c(OC)c2)s1	none (no result: SMN2 splice up)
CC(C)c1c(C(=O)N/N=C/c2ccoc2)nnn1-c1nonc1N	FLuc counter inconclusive (no result: SMN2 splice up)
Cc1ccc(-n2c(=O)[nH]c3ncccc3c2=O)cc1	none (no result: SMN2 splice up)
COc1ccc2c(c1)CCc1c(C(=O)N3CC4(C)CC3CC(C)(C)C4)noc1-2 (centres undefined)	none
Cc1cccc2nc(-c3cccc(NC(=O)Cc4ccccc4)c3)cn12	FLuc counter 10.7µM
CN(CC1CCOCC1)C(=O)CC1C(=O)NCCN1Cc1ccc(-c2ccccc2)cc1 (centres undefined)	none (no result: SMN2 splice up)
CCOC(=O)C1(CCc2ccccc2)CCN(C(=O)c2cnc(C)cn2)CC1	FLuc counter inconclusive (no result: SMN2 splice up)
CCc1c(C(=O)N/N=C/c2cccs2)nnn1-c1nonc1N	FLuc counter 12µM (no result: SMN2 splice up)
O=C(COc1ccccc1C(=O)N/N=C\c1ccc(O)c(O)c1)N/N=C/c1ccc(O)c(O)c1	SMN2 splice up inconclusive, FLuc counter 6.7µM
CCC(=O)N/C(N)=N/c1nc(C)c2cc(OC)ccc2n1	ELG1 genotox 10µM, SMN2 splice up inconclusive, FLuc counter 11µM
COc1ccccc1C(=O)NNC(=O)c1ccccc1	ELG1 genotox 8.2µM, Rab9 promoter act inconclusive, NPC1 promoter act 2.51µM, FLuc counter 9.53µM (no result: SMN2 splice up)
Cc1cc(C)cc(NC(=O)c2ccc3nc[nH]c3c2)c1	FLuc counter 6.7µM
CN(C)/N=C/c1c(O)ccc2ccccc12	FLuc counter inconclusive
CCc1cccc(CC)c1NS(=O)(=O)c1ccc2c(c1)CCN2C(=O)C1CC1	none (no result: ELG1 genotox, Rab9 promoter act, NPC1 promoter act)
CC1CCN(C(=O)c2ccc3c(c2)N(Cc2ccccc2)C(=O)c2ccccc2S3(=O)=O)CC1	none (no result: ELG1 genotox, Rab9 promoter act, NPC1 promoter act)
CN(C(=O)Cn1cc(S(=O)(=O)Cc2ccccc2Cl)c2ccccc21)c1ccccc1	none (no result: ELG1 genotox, SMN2 splice up, Rab9 promoter act, NPC1 promoter act)
COc1ccc(-c2cnnn2-c2ccc([N+](=O)[O-])cc2)cc1	none (no result: SMN2 splice up)
COc1ccccc1N1CCN(C(=O)c2cc(-c3ccc4c(c3)OCO4)on2)CC1	FLuc counter inconclusive
O=C(CN1C(=O)c2ccccc2S1(=O)=O)Nc1ncc(Cl)cc1Cl	none (no result: SMN2 splice up, Rab9 promoter act, NPC1 promoter act, FLuc counter)
COc1ccccc1NC(=O)COC(=O)c1cc2c(s1)CCC2	FLuc counter 8.5µM (no result: SMN2 splice up)
CC(C)c1c(C(=O)N/N=C/c2ccc(C(F)(F)F)cc2)nnn1-c1nonc1N	FLuc counter 17µM (no result: SMN2 splice up)
COC(=O)/C=C1\S/C(=N/NC(=O)c2ccccc2)NC1=O	SMN2 splice up inconclusive, FLuc counter inconclusive
CCC(=O)c1ccc(OCC(=O)Nc2ccc3c(c2)OCCO3)cc1	none (no result: SMN2 splice up, Rab9 promoter act, NPC1 promoter act, FLuc counter)
COc1ccc(-n2nc(C(=O)NCC(=O)N3CCOCC3)c3ccccc3c2=O)cc1OC	FLuc counter 24µM (no result: SMN2 splice up)
CCCCNc1c(-c2ccc(SC(C)CC)cc2)nc2ccccn12 (centres undefined)	Rab9 promoter act 3.55µM, NPC1 promoter act 3.55µM, FLuc counter 1.35µM (no result: SMN2 splice up)
CC(=O)N1CCN(C(=O)COC(=O)CNC(=O)c2ccc(C)cc2)CC1	none (no result: SMN2 splice up)
O=C(c1cc(-c2ccc(O)cc2)on1)N1CCN(c2ccc(F)cc2)CC1	FLuc counter inconclusive (no result: SMN2 splice up)
